{
  "source": "PubChem BioAssay (NCATS)",
  "note": "Values joined by “and” are separate entries in the source; they are usually repeats but may differ in a detail not shown here. Equal entries are not always repeated. Results filed as inconclusive are left out. Active and inactive are the calls of the source. Unless noted, calls come from the whole dose curve; as a rule, active = well fitted inhibition curve with a large enough effect; inconclusive = small, poorly fitted or top-dose-only effect; inactive = flat fitted curve, though single readings scatter.",
  "data": [
    {"tested_on": "not listed separately", "experiment": "qHTS Assay for Lipid Storage Modulators (AID 1519)", "conditions": "Drosophila S3 cells, BODIPY lipid droplet/cell ratio, laser cytometry; measured here: lipid channel max response; cells loaded with oleic acid", "method_in_brief": "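Cells seeded at 5,000 per well were treated with compounds over a concentration series and loaded with oleic acid (400 uM, as added). Lipid droplet fluorescence (488 nm excitation, 500-530 nm channel) was read by laser-scanning cytometry and normalized to 20 uM Triacsin C.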", "values": [
      {"molecule": "CN1CCCC[C@@H]1CCN1c2ccccc2Sc2ccc(S(C)=O)cc21", "note": "(stereo partly specified)", "max response": "-7.46%"},
      {"molecule": "CN(Cc1ccco1)c1ccnc(-c2cccc(NS(C)(=O)=O)c2)n1", "max response": "26.7%"},
      {"molecule": "Cc1cccc(CNc2ncncc2-c2ccccc2C(F)(F)F)c1", "max response": "3.62%"},
      {"molecule": "COc1ccccc1-c1ccc2ncnc(N(C)C)c2c1", "max response": "-7.7%"},
      {"molecule": "COc1cccc(Nc2ncc3nc(C)c(=O)n(CCC#N)c3n2)c1", "max response": "-28.8%"},
      {"molecule": "Cn1cccc1C(=O)N1CCC2(CC1)CN(Cc1cc(C(F)(F)F)cc(C(F)(F)F)c1)C2", "max response": "-4.98%"},
      {"molecule": "COc1ccc2[nH]cc(CCNc3ncnc4ccc(-c5ccc(C(=O)N(C)C)cc5)cc34)c2c1", "max response": "-23.3%"},
      {"molecule": "CN(C)Cc1ccccc1-c1ccc2ncnc(NCc3ccccc3)c2c1", "max response": "25.6%"},
      {"molecule": "Cc1cccc(CNc2cc(-c3ccc(C(=O)N(C)C)cc3)ncn2)c1", "max response": "1.9%"},
      {"molecule": "COc1ccc2[nH]cc(CCNc3cc(-c4ccoc4)ncn3)c2c1", "max response": "17.6%"},
      {"molecule": "Cc1cccc(CNc2ccnc(-c3ccc(C(=O)N(C)C)cc3)n2)c1", "max response": "0.35%"},
      {"molecule": "CN(C)Cc1ccccc1-c1nc(N(C)Cc2ccco2)c2ccccc2n1", "max response": "24.7%"},
      {"molecule": "Cc1cccc(CNc2nc(-c3ccoc3)nc3ccccc23)c1", "max response": "-2.26%"},
      {"molecule": "Cc1occc(=O)c1O", "max response": "13.2%"},
      {"molecule": "CC1=CC(=O)CC(C)(C)C1(O)/C=C/C(C)=C\\C(=O)O", "note": "(stereo unspecified)", "max response": "25.4% and 14.8%"},
      {"molecule": "CNc1nc(-c2ccccc2OC)nc2ccccc12", "max response": "-7.86%"},
      {"molecule": "COc1ccccc1-c1cncnc1NCc1cccc(C)c1", "max response": "19.2%"},
      {"molecule": "CC(=O)N1CCC2(CC1)CCN(c1ccncc1)CC2", "max response": "-6.95%"},
      {"molecule": "Cc1nc2cnc(N(C)C)nc2n(Cc2cccs2)c1=O", "max response": "16.8%"},
      {"molecule": "c1ccc2c(Nc3ccncc3)nc(-c3ccoc3)nc2c1", "max response": "22.2%"},
      {"molecule": "COCC(=O)N1CCC2(CCN(Cc3ccncc3)CC2)CC1", "max response": "19.1%"},
      {"molecule": "CS(=O)(=O)Nc1cccc(-c2nc(N3CCOCC3)c3ccccc3n2)c1", "max response": "-22%"},
      {"molecule": "COS(C)(=O)=O", "max response": "4.2%"},
      {"molecule": "Cc1cccc(CNc2nc(-c3cccc(NS(C)(=O)=O)c3)nc3ccccc23)c1", "max response": "-11.1%"},
      {"molecule": "CNc1ncnc2ccc(-c3ccccc3OC)cc12", "max response": "0.542%"},
      {"molecule": "N#CCCn1c(=O)cnc2cnc(N3CCNCC3)nc21", "max response": "19.4%"},
      {"molecule": "CC(C)NC(=O)N1CCC2(CC1)CCN(C(=O)c1cnccn1)CC2", "max response": "17.7%"},
      {"molecule": "COc1ccc2[nH]cc(CCNc3ncnc4ccc(-c5ccccc5CN(C)C)cc34)c2c1", "max response": "5.15%"},
      {"molecule": "COCCNc1nc(-c2cccc(OC)c2)nc2ccccc12", "max response": "-0.48%"},
      {"molecule": "CN(C)c1ccc(-c2cc(NCc3cccnc3)ncn2)cc1", "max response": "22.6%"},
      {"molecule": "COc1ccc2[nH]cc(CCNc3ncncc3-c3ccccc3CN(C)C)c2c1", "max response": "4.99%"},
      {"molecule": "Cc1ccccc1-c1nc(-n2ccnc2)c2ccccc2n1", "max response": "-2.77%"},
      {"molecule": "COc1ccccc1CNc1ccnc(-c2ccccc2C(F)(F)F)n1", "max response": "2.88%"},
      {"molecule": "COc1ccccc1-c1nc(NCc2cnc(C)cn2)c2ccccc2n1", "max response": "14.2%"},
      {"molecule": "COc1ncc2nc(-c3ccc(Cl)cc3)c(=O)n(-c3ccccc3)c2n1", "max response": "16.2%"},
      {"molecule": "COCCNc1ncnc2ccc(-c3ccccc3CN(C)C)cc12", "max response": "25.7%"},
      {"molecule": "COc1ccc(C(=O)N2CCC3(CCN(C(=O)Nc4cccc(F)c4)CC3)CC2)cc1", "max response": "22%"},
      {"molecule": "Cc1cccc(CNc2ccnc(-c3ccccc3CN(C)C)n2)c1", "max response": "-5.18%"},
      {"molecule": "CN1[C@@H]2CC[C@H]1CC(OC(=O)[C@@H](O)c1ccccc1)C2", "note": "(stereo partly specified)", "max response": "8.69%"}
    ]},
    {"tested_on": "not listed separately", "experiment": "qHTS Assay for Identification of Small Molecule Inducers of Hypoxia Response (AID 2120; active = well fitted curve in the direction sought with a large enough effect in the signal ratio, with a control signal flat, not every such curve was filed as active; the % refers to the signal ratio; note: 0% is about no effect)", "conditions": "hypoxia response reporter cells, beta-lactamase ratio readout; series mostly up to 104 µM", "method_in_brief": "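Read-out: CCF4 FRET emission ratio 460nm/530nm (excitation 405nm), converted to %Activity, with AC50 fitted across a compound titration. ME-180 cells carried an HRE-driven beta-lactamase reporter; compound exposure 17 h, 37 degrees C.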", "values": [
      {"molecule": "Cc1occc(=O)c1O", "outcome": "inactive"},
      {"molecule": "CC1=CC(=O)CC(C)(C)C1(O)/C=C/C(C)=C\\C(=O)O", "note": "(stereo unspecified)", "outcome": "inactive"},
      {"molecule": "COS(C)(=O)=O", "outcome": "inactive"}
    ]},
    {"molecular_target": "Ubiquitin carboxyl-terminal hydrolase 1 (Homo sapiens) (UniProt O94782)", "sequence (O94782 whole entry, looked up)": "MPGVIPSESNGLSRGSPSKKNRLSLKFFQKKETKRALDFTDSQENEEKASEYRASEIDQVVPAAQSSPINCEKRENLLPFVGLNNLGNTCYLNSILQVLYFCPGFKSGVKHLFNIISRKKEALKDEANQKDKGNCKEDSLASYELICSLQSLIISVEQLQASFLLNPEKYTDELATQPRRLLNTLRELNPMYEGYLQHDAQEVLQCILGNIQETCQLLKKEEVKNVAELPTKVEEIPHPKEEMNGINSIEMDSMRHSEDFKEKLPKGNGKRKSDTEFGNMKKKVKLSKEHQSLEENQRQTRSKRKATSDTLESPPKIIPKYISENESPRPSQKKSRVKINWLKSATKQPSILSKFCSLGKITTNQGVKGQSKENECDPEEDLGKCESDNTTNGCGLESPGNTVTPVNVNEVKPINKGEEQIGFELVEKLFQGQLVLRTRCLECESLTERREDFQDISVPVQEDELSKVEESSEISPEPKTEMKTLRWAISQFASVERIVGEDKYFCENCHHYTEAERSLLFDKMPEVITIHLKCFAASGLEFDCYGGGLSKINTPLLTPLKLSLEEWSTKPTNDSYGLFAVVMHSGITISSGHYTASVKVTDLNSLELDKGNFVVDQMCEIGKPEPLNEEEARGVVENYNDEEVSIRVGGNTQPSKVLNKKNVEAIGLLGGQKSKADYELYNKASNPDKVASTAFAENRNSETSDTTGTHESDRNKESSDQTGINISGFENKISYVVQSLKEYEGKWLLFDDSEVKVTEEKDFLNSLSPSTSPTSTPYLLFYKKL", "experiment": "Inhibitors of USP1/UAF1: Pilot qHTS (AID 504865); note: nearly all actives have a fitted effect of over 35% in size; note: potency is the fitted concentration of half-maximal effect", "conditions": "purified USP1/UAF1, Ub-rhodamine cleavage fluorescence; series mostly up to 54.9 µM", "method_in_brief": "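Kinetic fluorescence assay: 1nM USP1/UAF1, 15 min compound preincubation, then 150nM Ub-Rho; 480/540 nm.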", "values": [
      {"molecule": "CN1CCCC[C@@H]1CCN1c2ccccc2Sc2ccc(S(C)=O)cc21", "note": "(stereo partly specified)", "Potency": "inactive"},
      {"molecule": "CN(Cc1ccco1)c1ccnc(-c2cccc(NS(C)(=O)=O)c2)n1", "Potency": "inactive"},
      {"molecule": "CN(C)Cc1ccccc1-c1ccc2ncnc(NCc3ccccc3)c2c1", "Potency": "inactive"},
      {"molecule": "Cc1cccc(CNc2cc(-c3ccc(C(=O)N(C)C)cc3)ncn2)c1", "Potency": "inactive"},
      {"molecule": "COc1ccc2[nH]cc(CCNc3cc(-c4ccoc4)ncn3)c2c1", "Potency": "inactive"},
      {"molecule": "Cc1cccc(CNc2ccnc(-c3ccc(C(=O)N(C)C)cc3)n2)c1", "Potency": "inactive"},
      {"molecule": "CN(C)Cc1ccccc1-c1nc(N(C)Cc2ccco2)c2ccccc2n1", "Potency": "inactive"},
      {"molecule": "Cc1occc(=O)c1O", "Potency": "inactive"},
      {"molecule": "CNc1nc(-c2ccccc2OC)nc2ccccc12", "Potency": "inactive"},
      {"molecule": "c1ccc2c(Nc3ccncc3)nc(-c3ccoc3)nc2c1", "Potency": "44.7 µM (active)"},
      {"molecule": "CS(=O)(=O)Nc1cccc(-c2nc(N3CCOCC3)c3ccccc3n2)c1", "Potency": "inactive"},
      {"molecule": "COS(C)(=O)=O", "Potency": "inactive"},
      {"molecule": "CNc1ncnc2ccc(-c3ccccc3OC)cc12", "Potency": "inactive"},
      {"molecule": "COc1ccc2[nH]cc(CCNc3ncnc4ccc(-c5ccccc5CN(C)C)cc34)c2c1", "Potency": "inactive"},
      {"molecule": "CN(C)c1ccc(-c2cc(NCc3cccnc3)ncn2)cc1", "Potency": "inactive"},
      {"molecule": "COc1ccc2[nH]cc(CCNc3ncncc3-c3ccccc3CN(C)C)c2c1", "Potency": "inactive"},
      {"molecule": "COCCNc1ncnc2ccc(-c3ccccc3CN(C)C)cc12", "Potency": "inactive"},
      {"molecule": "Cc1cccc(CNc2ccnc(-c3ccccc3CN(C)C)n2)c1", "Potency": "inactive"},
      {"molecule": "CN1[C@@H]2CC[C@H]1CC(OC(=O)[C@@H](O)c1ccccc1)C2", "note": "(stereo partly specified)", "Potency": "inactive"}
    ]}
  ]
}
